# FBW7 activator = human FBW7 E3 ligase activation, primary screen; 0.13% of 650,000 active; normalized activity (activation), % at 26.1 µM; AlphaScreen FBW7–phospho-cyclin E peptide binding, activator screen; in the data active means normalized activity above about 1.9%;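 further: purified mutant Fbw7 with reduced substrate affinity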
# MITF primary = inhibitors of human MITF; inhibition, % at 2.6 µM; 0.91% of 650,000 active; AID 1259374; AlphaScreen MITF homodimerization, bead proximity signal; O75030; in the data active means inhibition above about 50%
# GPR151 ag = activates the human receptor GPR151; activation, % at 11.2 µM; 1% of 650,000 active; Q8TDV0; AID 1508602; PathHunter beta-arrestin GPR151 cells, luminescence; in the data active means activation above about 4.9%
# Target sequence (Q8TDV0 whole entry, looked up): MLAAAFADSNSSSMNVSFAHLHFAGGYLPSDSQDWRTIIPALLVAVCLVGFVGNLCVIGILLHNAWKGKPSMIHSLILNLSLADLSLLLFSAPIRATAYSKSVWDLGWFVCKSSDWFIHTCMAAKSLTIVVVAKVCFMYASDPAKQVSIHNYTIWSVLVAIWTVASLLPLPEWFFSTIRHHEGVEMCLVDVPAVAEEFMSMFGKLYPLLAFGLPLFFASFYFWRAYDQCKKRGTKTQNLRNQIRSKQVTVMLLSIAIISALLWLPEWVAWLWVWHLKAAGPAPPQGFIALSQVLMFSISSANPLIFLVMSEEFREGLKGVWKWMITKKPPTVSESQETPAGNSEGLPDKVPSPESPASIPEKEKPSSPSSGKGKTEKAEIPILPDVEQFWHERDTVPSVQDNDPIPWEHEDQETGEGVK
# TEAD-YAP block = TEAD-YAP interaction inhibition; 1.4% of 640,000 active; HEK-TIYL cells, TEAD-Gal4/YAP UAS-luciferase luminescence; inhibition, % at 9.12 µM; in the data active means inhibition above about 32%
# A number is an active result; – = inactive; · = no result shown; ! = not active in a repeat. Only some compounds are listed: those with a hit (about 3.4% of all), similar ones and a draw of the others.
SMILES,FBW7 activator,MITF primary,GPR151 ag,TEAD-YAP block
O=C(NC1CCN(Cc2ccccc2)CC1)c1ccc(Cn2nnc3ccccc3c2=O)cc1,–,–,–,34.9
COc1ccc(OC)c(NC(=O)CCC2CCCCC2)c1,–,–,–,–
O=C1ON=C(c2ccccc2)/C1=C\c1ccccc1OCc1ccc(Cl)cc1,–,68,–,–
c1ccc2[nH]c(CNc3ncnc4nc(N5CCN(Cc6ccc7c(c6)OCO7)CC5)[nH]c34)nc2c1,–,–,–,54
O=C(CSc1ccc(Cl)cc1)N/N=C/c1ccccc1,–,–,–,–
CC(C)CC(=O)N1CCC(c2nc3c(nnn3Cc3ccc(F)cc3)c(=O)[nH]2)CC1,–,–,–,–
O=C(NC1CC1)[C@@H]1C=CCN1C(=O)c1ccc(F)cc1F,–,–,–,–
CCN(CC)C(=O)C1CCCN(c2nc(NCCN3CCOCC3)c3ncn(-c4ccsc4)c3n2)C1 (centres undefined),–,–,–,36
O=C1CCCN1CCCNc1nc(Nc2ccccn2)nc2c1ncn2-c1ccccc1,–,–,–,–
O=S(=O)(c1cc(Br)ccc1Br)N1CCC(Cc2ccccc2)CC1,–,–,–,–
CCCCC/C=C/C=C1/C(=O)C=C[C@@H]1C/C=C\CCCC(=O)O,·,–,–,·
CC(=O)Nc1ccc2nc(NC(=O)c3ccc(Br)s3)sc2c1,–,–,–,–
COc1ccc2c(c1)CC(C(=O)Nc1cc3cc(-c4ccncc4)ccc3cn1)CO2 (centres undefined),–,–,–,59
COc1cc(NS(=O)(=O)c2ccc(NC(C)=O)cc2)c(OC)cc1Cl,–,–,–,52
c1ccc(C2CCC(=NNc3nc4ccccc4[nH]3)CC2)cc1 (centres undefined),–,–,–,33
COc1cc(/C=N\NC(=O)Cc2nnc(NC(=O)c3ccccc3)s2)ccc1O,–,–,–,–
COc1cc(C(=O)/C=C/Nc2ccc(Br)cc2)cc(OC)c1OC,–,–,–,38.0
CCCCC1CN(C(=O)c2cc(C)nc(C)n2)Cc2ccccc2O1 (centres undefined),–,–,–,–
CNc1cc(-c2cnn(C)c2)nc(Nc2ccc(-n3nc(C)nc3C)cc2)n1,–,–,–,–
O=C1C=CC(=NS(=O)(=O)c2ccc(C(=O)O)cc2)C=C1,–,56,–,–
Cc1ccccc1CN1CCC(CN)CC1,–,–,–,–
CN1CC(=O)N2CCN(C(=O)c3cc(Cl)cc(Cl)c3)C[C@@H]2C1=O,–,–,–,–
CCOc1ccccc1CN1CCNC(=O)C1CC(=O)NCCCOC(C)C (centres undefined),–,–,–,–
Cc1cc(NCc2cccc(C(F)(F)F)c2)nc(Nc2ccc(N3CCOCC3)cc2)n1,–,–,–,47.5
O=c1[nH]c(N2CCCCC2)nc2c1CCN(Cc1ccc(O)c(O)c1)C2,–,82,–,–
SMILES,FBW7 activator,MITF primary,GPR151 ag,TEAD-YAP block
Cc1ccc(S(=O)(=O)C(CNC(=O)C(C)C)c2cccs2)cc1 (centres undefined),–,–,–,–
Cc1cc(S(=O)(=O)NCc2ccncc2)c(C)c(C)c1C,–,–,–,43.4
C/C(=N\NC(=O)COc1ccccc1-c1ccccc1)c1ccc(O)cc1O,–,–,–,58.5
COc1ccc2oc(=O)c(-c3csc(Nc4ccccc4OC)n3)cc2c1,–,–,–,48
COc1cncc(-c2cnn3c(NC4CCCNC4)ccnc23)c1 (centres undefined),–,–,–,–
CC(Nc1cc(N2CCN(C(=O)c3ccco3)CC2)ccc1[N+](=O)[O-])C12CC3CC(CC(C3)C1)C2 (centres undefined),–,–,–,43
O=c1oc2c(O)c(O)cc3c(=O)oc4c(O)c(O)cc1c4c23,–,94!,–,–
CC(C)(C)NC(=O)C(=O)NCc1ccc(Cl)cc1,–,–,–,–
c1ccc(-n2cnc3c(NCc4nc5ccccc5[nH]4)nc(N4CCOCC4)nc32)cc1,–,–,–,82
CCN(CC)C(=O)C1CCCN(Cc2cccc(OC)c2OC)C1 (centres undefined),–,–,–,–
CN(c1ncccc1CNc1nc(Nc2ccc3c(c2)CC(=O)N3)ncc1C(F)(F)F)S(C)(=O)=O,–,–,–,76.8
FC(F)(F)c1ccc(N=c2oc3ccccc3cc2-c2nc3ccccc3[nH]2)cc1,–,–,–,–
COc1ccc(-c2nc3ccc(C(=O)NCc4cccnc4)cc3nc2-c2ccc(OC)cc2)cc1,–,–,–,44.5
COCCNC(=O)C(=O)NCC(c1ccco1)S(=O)(=O)c1ccc(Cl)cc1 (centres undefined),–,–,–,–
COc1ccc2nc(NC(=O)c3sc4nc(C)cc(C)c4c3N)sc2c1,–,–,–,35
COc1ccc(NC(=O)c2ccccc2NC(=O)c2cccc(S(=O)(=O)N3CCOCC3)c2)cc1,–,–,–,–
CCN(CC)C(=O)C1CCCN(c2nc(C)cc(NCc3cccc(C(F)(F)F)c3)n2)C1 (centres undefined),–,–,–,35
COc1ccc(C)cc1-n1c(C)cc(/C=C2/C(=N)N3C=CSC3=NC2=O)c1C,–,–,–,51
Cc1cc(C)c(C(=O)CC2(O)C(=O)N(Cc3ccccc3)c3ccccc32)c(C)c1 (centres undefined),–,–,–,–
c1ccc(C2=NNC(c3ccccc3)=NN2)cc1,–,–,–,41.8
Cc1ccc(C)n1-c1ccc(C(=O)O)cc1,–,–,–,–
O=c1c2nnn(-c3ccc(F)cc3)c2ncn1Cc1c(F)cccc1Cl,–,–,–,–
O=c1c(CN2CCN(Cc3ccccc3)CC2)coc2ccccc12,–,–,–,67
Fc1ccc(Nc2nc(NCc3ccco3)c3ccccc3n2)cc1,–,–,–,36
CCN(CC)C(=O)CN(C#N)c1nc(SC)nc(N(C)C)n1,–,–,–,–
SMILES,FBW7 activator,MITF primary,GPR151 ag,TEAD-YAP block
CN(C)c1ccc(C(=O)Nc2ccccc2C(N)=O)cc1,–,–,–,52
Cc1ccc(OCC(=O)Nc2nccs2)c(Br)c1,–,–,–,98
COC(=O)C1=NNC2C(=O)N(c3cc(C(C)=O)ccc3OC)C(=O)C12 (centres undefined),–,–,–,–
COc1cccc(-n2c(SCC(=O)N3CCN(c4ccccc4OC)CC3)nc3n[nH]c(C)c3c2=N)c1,–,–,–,43
Cc1cc(Nc2ccc(N3CCOCC3)cc2)nc(Nc2ccccc2)n1,–,–,–,66.1
CCCCC1CN(CCNC(=O)CCn2ccnc2CC)Cc2ccccc2O1 (centres undefined),–,–,–,–
O=C(Nc1ccc(Oc2ccccc2)cc1)c1cccc(S(=O)(=O)N2CCOCC2)c1,–,–,–,33.7
O=C(c1cc2n(n1)C(C(F)(F)F)CC(c1ccc3c(c1)OCO3)N2)N1CCN(c2cccc(Cl)c2)CC1 (centres undefined),3.7,–,–,–
CC(=O)C(C)Sc1nnc(Nc2ccccc2F)s1 (centres undefined),–,–,–,–
N#Cc1cccc(NC(=O)CCCc2ccccc2)c1,–,–,–,–
